IDE exosite FP – displaces the probe from the exo-site of human IDE; P14735; purified IDE, FL-6b probe fluorescence polarization; hits give low values; z-score at 20 µM; actives 6.3% (n = 17,000); AID 1259349;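 active = z-score of -3 or lower, meaning strong loss of probe binding signal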;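 note: His-tagged human IDE residues 42-1019 made in E. coli with 30 nM FL-6b probe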
Target sequence (P14735 42-1019 limits assumed): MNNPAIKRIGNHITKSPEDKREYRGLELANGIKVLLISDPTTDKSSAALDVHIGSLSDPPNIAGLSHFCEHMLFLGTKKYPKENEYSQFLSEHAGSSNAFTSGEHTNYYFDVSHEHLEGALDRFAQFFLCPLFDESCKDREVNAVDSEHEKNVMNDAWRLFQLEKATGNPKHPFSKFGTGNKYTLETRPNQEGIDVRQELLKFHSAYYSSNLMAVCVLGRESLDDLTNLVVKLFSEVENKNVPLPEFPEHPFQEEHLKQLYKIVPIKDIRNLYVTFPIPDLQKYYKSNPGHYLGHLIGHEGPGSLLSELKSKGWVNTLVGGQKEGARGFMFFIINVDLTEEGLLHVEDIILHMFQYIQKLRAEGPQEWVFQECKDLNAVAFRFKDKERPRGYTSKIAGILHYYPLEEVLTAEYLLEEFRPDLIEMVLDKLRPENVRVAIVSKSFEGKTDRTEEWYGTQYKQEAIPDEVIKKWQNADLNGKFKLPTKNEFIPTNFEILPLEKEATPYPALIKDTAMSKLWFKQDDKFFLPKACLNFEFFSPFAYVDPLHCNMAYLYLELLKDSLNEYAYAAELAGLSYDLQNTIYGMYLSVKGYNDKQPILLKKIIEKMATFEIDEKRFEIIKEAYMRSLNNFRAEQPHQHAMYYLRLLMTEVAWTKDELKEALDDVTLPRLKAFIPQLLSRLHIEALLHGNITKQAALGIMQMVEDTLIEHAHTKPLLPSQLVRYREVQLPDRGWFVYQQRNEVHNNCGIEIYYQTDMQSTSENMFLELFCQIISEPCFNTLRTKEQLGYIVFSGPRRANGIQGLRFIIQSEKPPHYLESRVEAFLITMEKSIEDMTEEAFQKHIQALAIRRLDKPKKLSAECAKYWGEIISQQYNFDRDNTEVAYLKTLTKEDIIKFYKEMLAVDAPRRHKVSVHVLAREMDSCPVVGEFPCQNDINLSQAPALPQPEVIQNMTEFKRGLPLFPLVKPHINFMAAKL
Of the large screens only hits and unclear results are named; the others gave an inactive call; ! = not confirmed by another sample. Only a selection was taken, and hits are over-represented in it overall.

O=C(c1ccccc1F)N1CC(=O)N2[C@H](C1)[C@H](c1ccc(C#Cc3ccccc3)cc1)[C@@H]2CO	IDE exosite FP -3.4
CS(=O)(=O)N1CCCCN2[C@H](CO)[C@H](c3ccc(C#Cc4ccccn4)cc3)[C@@H]2C1	none
O=C(CN1CCOCC1)N1CCCCN2[C@H](CO)[C@@H](c3ccc(-c4ccccc4)cc3)[C@@H]2C1	none
O=C(c1cnccn1)N1CC(=O)N2[C@H](CO)[C@H](c3ccc(C#CC4CC4)cc3)[C@@H]2C1	none
O=C(c1ccccc1F)N1CC(=O)N2[C@H](CO)[C@@H](c3ccc(C#Cc4ccccc4)cc3)[C@@H]2C1	none
O=C(C1CCOCC1)N1CC(=O)N2[C@H](C1)[C@@H](c1ccc(C#CC3CC3)cc1)[C@@H]2CO	none
C[C@@H]1CC=CC[C@@H](c2ccccc2)NC(=O)[C@@H](C)N(C)C(=O)c2ccccc2O1 (mixture of isomers)	none
COc1cccc(-c2ccc([C@H]3[C@@H](CO)N4C(=O)CN(C(=O)NC(C)C)C[C@@H]34)cc2)c1	IDE exosite FP -5.4
O=C(c1ccc(F)cc1)N1C[C@@H]2N[C@H](C1)C2c1ccc(-c2cccnc2)cc1 (stereo partly drawn)	none
O=C(Cc1ccccc1)N1CC(=O)N2[C@H](CO)[C@@H](c3ccc(C#Cc4ccccc4)cc3)[C@H]2C1	none
CCCNC(=O)[C@@H]1[C@@H](CO)[C@@H]2Cn3c(ccc(C4=CCCC4)c3=O)[C@@H]2N1C(=O)c1cnccn1	none
O=C(c1cccnc1)N1CC(=O)N2[C@H](C1)[C@H](c1ccc(-c3cccnc3)cc1)[C@@H]2CO	none
O=C(c1ccccc1F)N1CC(=O)N2[C@H](C1)[C@@H](c1ccc(-c3ccccc3)cc1)[C@@H]2CO	IDE exosite FP -3.2
Cc1ccccc1-c1ccc([C@@H]2[C@@H](CO)N3CCCCN(S(=O)(=O)c4ccc(F)cc4)C[C@@H]23)cc1	IDE exosite FP -18
Cc1cccc(-c2ccc([C@@H]3[C@@H](CO)N4CCCCN(Cc5cncnc5)C[C@H]34)cc2)c1	IDE exosite FP -4.6
COc1ccc(-c2ccc([C@H]3[C@@H](CO)N4C(=O)CN(C(=O)c5cccnc5)C[C@@H]34)cc2)cc1	none
Cc1cccc(-c2ccc([C@H]3[C@@H](CO)N4CCCCN(Cc5cncnc5)C[C@@H]34)cc2)c1	none
CN1c2ccc(Br)cc2[C@@H]2[C@@H](CCN2C(=O)CN2CCOCC2)[C@H]1CO	none
CS(=O)(=O)N1CCCCN2[C@@H](CO)[C@H](c3ccc(Br)cc3)[C@@H]2C1	none
O=C(C1CCCCC1)N1CC(=O)N2[C@H](CO)[C@H](c3ccc(-c4ccccc4F)cc3)[C@@H]2C1	none
Cc1cccc(-c2ccc([C@H]3[C@H](CO)N4CCCCN(Cc5cncnc5)C[C@@H]34)cc2)c1	IDE exosite FP -7.4
O=C(Nc1ccccc1F)N1CC(=O)N2[C@@H](CO)[C@@H](c3ccc(C#Cc4ccc(F)cc4)cc3)[C@@H]2C1	none
O=C(c1ccccc1F)N1CC(=O)N2[C@H](CO)[C@H](c3ccc(C#Cc4ccccc4)cc3)[C@@H]2C1	none
CN(C)CC(=O)N1C[C@@H]2N[C@H](C1)C2c1ccc(/C=C/c2ccccc2)cc1 (stereo partly drawn)	IDE exosite FP -5.6!
CN(C)C(=O)c1cccc(-c2ccc([C@@H]3[C@H]4CN(C(=O)C5CCCCC5)CC(=O)N4[C@H]3CO)cc2)c1	none
O=C(C1CCCC1)N1CC(=O)N2[C@H](CO)[C@H](c3ccc(C#CC4CCCC4)cc3)[C@@H]2C1	none
O=C(Cc1ccccc1)N1CC(=O)N2[C@@H](CO)[C@H](c3ccc(C#CCc4ccccc4)cc3)[C@@H]2C1	none
COCC(=O)Nc1ccc2c(c1)OC[C@@H](C)N(C)C[C@H](C)[C@H](OC)CN(C)C2=O	none
O=C(NC[C@@H]1[C@@H](c2ccccc2)[C@H](CO)N1Cc1cccnc1)c1ccccn1	none
N#C[C@@H]1[C@@H](c2ccc(-c3cncnc3)cc2)[C@H](CO)N1C(=O)C1CCOCC1	none
COCCN(C[C@H]1N[C@H](CO)[C@@H]1c1ccccc1)C(=O)NC1CCCC1	none
O=C(c1cnccn1)N1CC(=O)N2[C@H](CO)[C@H](c3ccc(-c4ccc(F)cc4)cc3)[C@H]2C1	none
COc1ccc(-c2ccc([C@@H]3[C@@H](CO)N(C(=O)C4CCOCC4)[C@H]3C#N)cc2)cc1	none
CCS(=O)(=O)N1CCCCN2[C@H](C1)[C@@H](c1ccc(-c3ccccc3C)cc1)[C@@H]2CO	IDE exosite FP -8.8
O=C(c1ccccc1F)N1CC(=O)N2[C@@H](CO)[C@H](c3ccc(-c4ccc(F)cc4)cc3)[C@@H]2C1	none
CC(C)C#Cc1ccc([C@@H]2[C@@H](CO)N3CCCCN(C(=O)Nc4ccccc4)C[C@@H]23)cc1	none
Cc1ccc(S(=O)(=O)N2C[C@@H]3N[C@H](C2)C3c2ccc(/C=C/c3ccccc3)cc2)cc1 (stereo partly drawn)	none
CN1C(=O)c2cc(NC(=O)Nc3ccccc3F)ccc2OC[C@H]2O[C@@H](CC(=O)NCCc3ccncc3)CC[C@H]21	none
Cc1ccc(-c2ccc([C@H]3[C@@H](CO)N4C(=O)CN(C(=O)c5cccnc5)C[C@@H]34)cc2)cc1	none
N#C[C@H]1[C@H](c2ccccc2C2=CCCC2)[C@H](CO)N1C(=O)NC1CCCCC1	none
COc1ccc2c3c([nH]c2c1)[C@H](CO)N(C(=O)c1cccnc1)CC31CN(Cc2ccccc2)C1	none
CCCC#Cc1ccc([C@H]2[C@H]3CN(S(=O)(=O)CC)CCCCN3[C@H]2CO)cc1	none
O=S(=O)(Cc1ccccc1)N1CCCCN2[C@@H](CO)[C@@H](c3ccc(C#Cc4ccccc4)cc3)[C@@H]2C1	none
COc1ccc(-c2ccc([C@H]3[C@@H](C#N)N(C(=O)NC(C)C)[C@H]3CO)cc2)cc1	none
CCC(=O)N1CCCCN2[C@H](C1)[C@@H](c1ccc(-c3cccc(C#N)c3)cc1)[C@@H]2CO	none
CC(C)CN(C[C@H]1N[C@@H](CO)[C@@H]1c1ccc(-c2cncnc2)cc1)C(=O)C1CC1	none
COc1cccc(-c2ccc([C@@H]3[C@H](CO)N4C(=O)CN(C(=O)c5ccncc5)C[C@@H]34)cc2)c1	none
O=C(C1CCCCC1)N1CC(=O)N2[C@H](CO)[C@H](c3ccc(-c4cccnc4)cc3)[C@H]2C1	IDE exosite FP -4.75
COCC(=O)Nc1ccc2c(c1)[C@H]1C[C@H](CC(=O)N3CCOCC3)O[C@@H](CO)[C@H]1O2	none
CO[C@@H]1CN(C)C(=O)c2ccc(NC(=O)c3nc4ccccc4s3)cc2OC[C@H](C)N(Cc2cccnc2)C[C@@H]1C	none
Cc1ccccc1-c1ccc(C2[C@@H]3CN(S(=O)(=O)c4ccccc4)C[C@H]2N3)cc1 (stereo partly drawn)	IDE exosite FP -10
Cc1cccc(-c2ccc([C@@H]3[C@@H](CO)N4CCCCN(S(=O)(=O)c5cn(C)cn5)C[C@@H]34)cc2)c1	IDE exosite FP -18
O=C(NC1CCCC1)N1CCCCN2[C@H](CO)[C@@H](c3ccc(/C=C/c4ccccc4)cc3)[C@H]2C1	IDE exosite FP -4.25
Cc1ccc(-c2ccc([C@H]3[C@@H](CO)N4C(=O)CN(C(=O)c5ccccc5)C[C@@H]34)cc2)cc1	none
Cc1ccccc1-c1ccc([C@H]2[C@@H](CO)N3CCCCN(S(=O)(=O)c4ccc(F)cc4)C[C@H]23)cc1	none
COc1ccc(NC(=O)N2CCCCN3[C@H](CO)[C@H](c4ccc(-c5ccccc5F)cc4)[C@@H]3C2)cc1	none
CCC(=O)N1CC(=O)N2[C@H](CO)[C@H](c3ccc(C#CC(C)C)cc3)[C@@H]2C1	none
CCCC#Cc1ccc([C@@H]2[C@@H](CO)N3CCCCN(Cc4cccnc4)C[C@H]23)cc1	none
COc1ccccc1C#Cc1ccc([C@@H]2[C@@H](CO)N3CCCCN(S(C)(=O)=O)C[C@H]23)cc1	IDE exosite FP -5.6
COCCNC(=O)c1cc2c(c(-c3cccc(C4=CCCCC4)c3)n1)[C@@H](CCO)N([S@](=O)C(C)(C)C)C2	none

Bioassay records from PubChem.
